# Experimental data reported in PubChem BioAssay (EPA / NIEHS).
# Inconclusive results are not listed. Calls of active or inactive are those of the source. The calls were made as follows, unless noted: active = hit-call score of the fitted dose curve at least 0.9, where 1 is the maximum; inactive = score below 0.9.
# Key:
# [1] = target: Nuclear respiratory factor 1 (Homo sapiens) (UniProt Q16656); test: ATG_NRF1_CIS: Attagene CIS-FACTORIAL HepG2 Assay for human Nuclear Respiratory Factor 1 (NRF1) Orphan Gene (AID 2282987); conditions: HepG2 NRF1 cis-element reporter, Attagene multiplex; actives raise or lower the signal
# Nuclear respiratory factor 1 (Homo sapiens), sequence (Q16656 whole entry, looked up, the tested form may be a part): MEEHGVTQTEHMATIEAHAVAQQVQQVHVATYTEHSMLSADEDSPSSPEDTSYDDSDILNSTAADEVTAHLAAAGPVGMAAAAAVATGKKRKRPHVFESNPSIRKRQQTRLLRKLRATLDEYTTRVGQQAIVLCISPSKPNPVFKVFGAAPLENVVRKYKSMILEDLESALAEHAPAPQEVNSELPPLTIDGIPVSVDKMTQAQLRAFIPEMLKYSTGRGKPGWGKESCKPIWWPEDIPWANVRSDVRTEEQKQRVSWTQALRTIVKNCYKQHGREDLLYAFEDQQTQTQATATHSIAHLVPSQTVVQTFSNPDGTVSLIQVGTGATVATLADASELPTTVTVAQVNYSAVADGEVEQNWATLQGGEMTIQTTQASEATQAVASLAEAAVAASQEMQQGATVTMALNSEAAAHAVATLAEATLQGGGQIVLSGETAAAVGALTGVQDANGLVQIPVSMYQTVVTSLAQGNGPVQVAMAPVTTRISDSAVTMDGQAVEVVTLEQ
# Outline: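 Cells (HepG2, transient MRTU transfection) are exposed to compound for 24 h, then RNA isolated and reporter mRNA amplified and fluorescently labelled. Fragments are separated by capillary electrophoresis; signal change is fitted bidirectionally relative to DMSO.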
# [2] = ATG_NFI_CIS: Attagene CIS-FACTORIAL HepG2 Assay for human Nuclear Factor I (NFI) (AID 2282989); conditions: HepG2 cis-regulatory reporter, NFI response element transcription; actives raise or lower the signal
# Outline: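 Cells: human liver HepG2, transiently transfected with promoter-regulated reporter transcription units. Exposure 24 h. Detection: fluorescent RT-PCR products separated by capillary electrophoresis, normalised to DMSO negative control.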
# [3] = ATG_NF_kB_CIS: Attagene CIS-FACTORIAL HepG2 Assay for human Nuclear Factor Kappa B (NF-kB) (AID 2282991); conditions: HepG2 Attagene cis-factorial NF-kB reporter mRNA; actives raise or lower the signal
# Outline: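 Measures mRNA induction of an NF-kB-responsive cis-element reporter in HepG2 cells transfected with multiple reporter units, sampled 24 h post-dosing; quantified by fluorescence after RT-PCR and capillary electrophoresis, fitted for activation or inhibition against DMSO.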
# [4] = ATG_Oct_MLP_CIS: Attagene CIS-FACTORIAL HepG2 Assay for human Octamer-Binding Transcription Factor (Oct) (AID 2282993); conditions: HepG2 Attagene cis-factorial Oct reporter, mRNA; actives raise or lower the signal
# Outline: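 HepG2, transient MRTU transfection, cis promoter elements; 24 h dosing; RT-PCR/CE fluorescence read-out of reporter mRNA; fit both directions vs DMSO.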
# [5] = target: human Peroxisome Proliferator-activated Receptor alpha (PPARa), PPARA (gene 5465) (UniProt Q07869); test: ATG_PPARa_TRANS: Attagene TRANS-FACTORIAL HepG2 Assay for human Peroxisome Proliferator-activated Receptor alpha (PPARa) (AID 2283001; active = hit-call score of the fitted dose curve at least 0.9, where 1 is the maximum)
# human Peroxisome Proliferator-activated Receptor alpha (PPARa), PPARA (gene 5465), sequence (Q07869 whole entry, looked up, the tested form may be a part): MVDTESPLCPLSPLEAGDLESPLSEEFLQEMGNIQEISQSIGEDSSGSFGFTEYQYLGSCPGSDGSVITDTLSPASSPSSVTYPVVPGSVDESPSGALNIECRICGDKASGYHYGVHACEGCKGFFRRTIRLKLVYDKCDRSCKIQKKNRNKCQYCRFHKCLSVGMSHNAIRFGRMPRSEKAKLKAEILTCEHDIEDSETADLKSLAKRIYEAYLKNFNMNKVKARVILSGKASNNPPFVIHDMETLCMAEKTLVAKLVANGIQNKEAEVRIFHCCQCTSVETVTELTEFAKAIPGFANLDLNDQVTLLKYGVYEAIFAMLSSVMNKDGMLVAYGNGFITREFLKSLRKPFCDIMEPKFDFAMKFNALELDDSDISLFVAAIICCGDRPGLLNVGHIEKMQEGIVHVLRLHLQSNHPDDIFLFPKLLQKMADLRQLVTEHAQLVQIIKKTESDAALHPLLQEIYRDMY
# Outline: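 Read-out is fluorescence of reporter cDNA fragments resolved by capillary electrophoresis after RT-PCR. Human HepG2 liver cells carried transfected PPARa-Gal4 chimera and GAL4-UAS reporter units, treated 24 h; activity scored as increase over DMSO.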
# [6] = target: Peroxisome proliferator-activated receptor gamma (Homo sapiens) (UniProt P37231); test: ATG_PPARg_TRANS: Attagene TRANS-FACTORIAL HepG2 Assay for human Peroxisome Proliferator-activated Receptor-gamma (PPARg) (AID 2283007; active = hit-call score of the fitted dose curve at least 0.9, where 1 is the maximum)
# Peroxisome proliferator-activated receptor gamma (Homo sapiens), sequence (P37231 whole entry, looked up, the tested form may be a part): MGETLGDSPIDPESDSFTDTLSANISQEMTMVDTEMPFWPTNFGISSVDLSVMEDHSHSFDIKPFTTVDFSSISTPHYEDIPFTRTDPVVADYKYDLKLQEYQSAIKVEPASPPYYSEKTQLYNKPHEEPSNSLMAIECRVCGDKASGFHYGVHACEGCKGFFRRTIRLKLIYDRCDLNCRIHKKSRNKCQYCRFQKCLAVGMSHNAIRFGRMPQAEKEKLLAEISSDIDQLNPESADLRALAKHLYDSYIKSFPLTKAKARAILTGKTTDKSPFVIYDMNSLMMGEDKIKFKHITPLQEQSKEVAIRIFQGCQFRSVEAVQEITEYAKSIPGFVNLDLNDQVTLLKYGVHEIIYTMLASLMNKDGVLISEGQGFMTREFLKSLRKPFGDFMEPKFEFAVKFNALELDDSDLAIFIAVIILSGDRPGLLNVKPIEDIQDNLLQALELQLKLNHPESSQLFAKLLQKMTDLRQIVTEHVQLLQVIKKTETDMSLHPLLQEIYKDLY
# Outline: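 Gain-of-signal endpoint relative to DMSO, derived from reporter mRNA levels quantified by RT-PCR and capillary electrophoresis. Cells were HepG2 transiently expressing a chimeric NR-Gal4 construct with GAL4-UAS reporters, exposed to chemicals for 24 h.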
# [7] = target: Nuclear receptor subfamily 1 group I member 2 (Homo sapiens) (UniProt O75469); test: ATG_PXR_TRANS: Attagene TRANS-FACTORIAL HepG2 Assay for human Pregnane X Receptor (PXR) (AID 2283008; active = hit-call score of the fitted dose curve at least 0.9, where 1 is the maximum)
# Nuclear receptor subfamily 1 group I member 2 (Homo sapiens), sequence (O75469 whole entry, looked up, the tested form may be a part): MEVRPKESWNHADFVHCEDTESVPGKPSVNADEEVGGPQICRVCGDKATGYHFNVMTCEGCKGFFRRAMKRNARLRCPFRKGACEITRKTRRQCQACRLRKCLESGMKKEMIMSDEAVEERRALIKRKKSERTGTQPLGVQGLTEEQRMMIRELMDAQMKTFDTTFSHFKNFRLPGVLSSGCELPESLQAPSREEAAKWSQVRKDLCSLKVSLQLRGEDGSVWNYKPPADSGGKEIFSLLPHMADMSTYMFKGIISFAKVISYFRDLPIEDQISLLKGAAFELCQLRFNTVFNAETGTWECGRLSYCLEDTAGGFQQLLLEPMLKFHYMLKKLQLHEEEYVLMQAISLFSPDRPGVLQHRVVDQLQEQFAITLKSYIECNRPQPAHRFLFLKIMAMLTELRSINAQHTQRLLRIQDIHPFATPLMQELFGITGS
# Outline: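 Read-out is fluorescence of labelled reporter cDNA fragments separated by capillary electrophoresis after RT-PCR and HpaI digestion. Source: HepG2 cells carrying PXR-GAL4/UAS reporter constructs, treated 24 h; activity fitted upward relative to DMSO.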
# [8] = target: human RAR-related Orphan Receptor beta (RORb), RORB (gene 6096) (UniProt Q92753); test: ATG_RORb_TRANS: Attagene TRANS-FACTORIAL HepG2 Assay for human RAR-related Orphan Receptor beta (RORb) (AID 2283010; active = hit-call score of the fitted dose curve at least 0.9, where 1 is the maximum)
# human RAR-related Orphan Receptor beta (RORb), RORB (gene 6096), sequence (Q92753 whole entry, looked up, the tested form may be a part): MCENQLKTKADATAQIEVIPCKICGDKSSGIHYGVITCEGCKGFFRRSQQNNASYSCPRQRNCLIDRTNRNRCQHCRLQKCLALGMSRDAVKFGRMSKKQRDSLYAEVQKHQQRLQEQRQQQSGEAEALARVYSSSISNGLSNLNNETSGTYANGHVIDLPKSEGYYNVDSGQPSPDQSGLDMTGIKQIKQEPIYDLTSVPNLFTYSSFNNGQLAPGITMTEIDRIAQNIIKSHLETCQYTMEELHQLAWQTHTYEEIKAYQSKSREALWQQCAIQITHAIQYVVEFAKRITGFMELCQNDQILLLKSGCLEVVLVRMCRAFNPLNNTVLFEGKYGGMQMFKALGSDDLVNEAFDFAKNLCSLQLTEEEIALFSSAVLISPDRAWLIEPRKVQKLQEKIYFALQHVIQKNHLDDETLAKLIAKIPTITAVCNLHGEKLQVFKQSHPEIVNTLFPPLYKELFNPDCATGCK
# Outline: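 HepG2 cells transiently transfected with GAL4-UAS reporter units expressing chimeric NR-Gal4 protein; reporter mRNA measured 24 h after dosing by RT-PCR, 6-FAM labelling and capillary electrophoresis. Gain-of-signal fitted relative to DMSO baseline.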
# [9] = ATG_NRF2_ARE_CIS: Attagene CIS-FACTORIAL HepG2 Assay for human Nuclear Factor Erythroid 2 Related Factor 2 (NFR2) response to Antioxidant Response Elements (ARE) (AID 2282992); conditions: HepG2 Attagene ARE/NRF2 reporter, transcription factor activity; actives raise or lower the signal;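 as to AC50: reporter mRNA level measured by RT-PCR and capillary electrophoresis fluorescence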
# Outline: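 Transient MRTU transfection of HepG2; 24 h compound exposure; TriZol RNA, RT with oligo(dT), PCR, 6-FAM primer extension, HpaI cut, CE. Bidirectional fit vs DMSO.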
# [10] = target: Cellular tumor antigen p53 (Homo sapiens) (UniProt P04637); test: ATG_p53_CIS: Attagene CIS-FACTORIAL HepG2 Assay for human p53 Transcription Factor (AID 2282994); conditions: HepG2 p53 cis-element reporter, Attagene mRNA; actives raise or lower the signal
# Cellular tumor antigen p53 (Homo sapiens), sequence (P04637 whole entry, looked up): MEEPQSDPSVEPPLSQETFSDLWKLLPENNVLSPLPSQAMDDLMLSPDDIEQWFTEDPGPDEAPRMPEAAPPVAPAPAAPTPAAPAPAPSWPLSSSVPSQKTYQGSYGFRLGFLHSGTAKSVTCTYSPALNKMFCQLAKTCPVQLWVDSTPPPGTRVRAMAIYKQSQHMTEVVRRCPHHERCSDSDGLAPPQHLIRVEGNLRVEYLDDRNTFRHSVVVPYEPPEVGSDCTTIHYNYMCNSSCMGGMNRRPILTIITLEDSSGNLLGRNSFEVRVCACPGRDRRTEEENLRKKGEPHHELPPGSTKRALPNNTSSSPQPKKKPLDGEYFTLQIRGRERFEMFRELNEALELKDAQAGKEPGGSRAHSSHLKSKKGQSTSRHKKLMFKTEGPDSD
# Outline: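 HepG2, transient MRTU transfection (cis promoter elements, endogenous TFs); 24 h dosing; RNA isolation, RT-PCR, 6-FAM primer extension, HpaI digest, CE fluorescence; bidirectional fit vs DMSO.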
# [11] = target: Myc proto-oncogene protein (Homo sapiens) (UniProt P01106); test: ATG_Myc_CIS: Attagene CIS-FACTORIAL HepG2 Assay for human Myelocytomatosis (Myc) Proto-Oncogene Transcription Factor (AID 2282990); conditions: HepG2, Attagene cis-reporter transcription factor activity; actives raise or lower the signal
# Myc proto-oncogene protein (Homo sapiens), sequence (P01106 whole entry, looked up, the tested form may be a part): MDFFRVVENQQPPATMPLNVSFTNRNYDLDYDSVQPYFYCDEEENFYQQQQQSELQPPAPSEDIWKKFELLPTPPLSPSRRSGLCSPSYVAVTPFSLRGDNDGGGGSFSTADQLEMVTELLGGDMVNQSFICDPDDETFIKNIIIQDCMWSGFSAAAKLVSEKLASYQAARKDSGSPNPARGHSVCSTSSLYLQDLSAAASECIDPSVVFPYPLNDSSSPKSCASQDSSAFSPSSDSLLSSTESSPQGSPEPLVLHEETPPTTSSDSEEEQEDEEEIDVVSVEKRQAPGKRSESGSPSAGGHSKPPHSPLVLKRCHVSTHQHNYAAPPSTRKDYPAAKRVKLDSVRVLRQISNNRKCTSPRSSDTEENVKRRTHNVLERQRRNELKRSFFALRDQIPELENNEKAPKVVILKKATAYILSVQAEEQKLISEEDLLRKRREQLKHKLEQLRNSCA
# Outline: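 After 24 h chemical treatment of HepG2 cells carrying multiplexed cis-regulated reporter constructs, reporter transcripts quantified by RT-PCR and capillary electrophoresis of fluorescent fragments. Gain or loss fitted against DMSO baseline.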
# [12] = target: human Peroxisome Proliferator-activated Receptor delta (PPARd), PPARD (gene 5467) (UniProt Q03181); test: ATG_PPARd_TRANS: Attagene TRANS-FACTORIAL HepG2 Assay for human Peroxisome Proliferator-activated Receptor delta (PPARd) (AID 2283002; active = hit-call score of the fitted dose curve at least 0.9, where 1 is the maximum)
# human Peroxisome Proliferator-activated Receptor delta (PPARd), PPARD (gene 5467), sequence (Q03181 whole entry, looked up, the tested form may be a part): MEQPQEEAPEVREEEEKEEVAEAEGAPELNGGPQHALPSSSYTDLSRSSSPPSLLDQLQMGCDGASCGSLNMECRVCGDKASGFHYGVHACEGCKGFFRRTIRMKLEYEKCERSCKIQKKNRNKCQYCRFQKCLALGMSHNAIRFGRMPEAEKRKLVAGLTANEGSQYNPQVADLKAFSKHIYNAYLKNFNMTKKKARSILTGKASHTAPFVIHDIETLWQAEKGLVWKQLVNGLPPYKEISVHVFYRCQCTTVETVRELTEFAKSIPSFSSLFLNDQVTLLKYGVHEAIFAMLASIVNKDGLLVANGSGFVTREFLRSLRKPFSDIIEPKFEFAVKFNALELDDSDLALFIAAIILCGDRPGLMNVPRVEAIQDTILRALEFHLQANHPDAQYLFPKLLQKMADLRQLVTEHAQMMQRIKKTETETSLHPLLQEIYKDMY
# Outline: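 Read-out is induced reporter mRNA, quantified by RT-PCR with fluorescent labelling and capillary electrophoresis after 24 h dosing. Cells are HepG2 transiently carrying multiple GAL4-UAS reporter units driven by exogenous NR-GAL4 chimeras; DMSO serves as baseline.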
# [13] = BSK_3C_TissueFactor: BioMAP Diversity Plus: 3C Assay for Tissue Factor Biomarker Activity (AID 2282997); conditions: BioMAP 3C HUVEC, tissue factor biomarker readout; actives raise or lower the signal
# Outline: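 Human vascular primary cells (umbilical vein endothelium) received test chemical; Tissue Factor was determined by ELISA at 24 h, and both gain and loss of signal versus DMSO were fitted.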
# [14] = BSK_3C_uPAR: BioMAP Diversity Plus: 3C Assay for Urokinase-type plasminogen activator receptor (uPAR) Biomarker Activity (AID 2282998); conditions: BioMAP 3C HUVEC, uPAR biomarker ELISA; actives raise or lower the signal
# Outline: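 A multiplexed primary-cell system built on human umbilical vein endothelium was used, with chemical present for 24 h before reading. Cell-surface uPAR was detected by ELISA; signal change in either direction counted against DMSO.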
# [15] = BSK_3C_VCAM1: BioMAP Diversity Plus: 3C Assay for Vascular cell adhesion molecule 1 (VCAM1) Biomarker Activity (AID 2282999); conditions: BioMAP 3C HUVEC, VCAM1 ELISA, cytokine-stimulated; actives raise or lower the signal
# Outline: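 Endothelial cells from human umbilical vein are treated with test chemical. At 24 h, VCAM-1 is measured by ELISA, and responses in either direction are fitted relative to DMSO.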
# [16] = BSK_4H_Eotaxin3: BioMAP Diversity Plus: 4H Assay for Eotaxin 3 Biomarker Activity (AID 2283000); conditions: primary human endothelial cells (HUVEC); actives raise or lower the signal;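 also: CCL26 protein level quantified by ELISA in parallel with SRB cytotoxicity check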
# Outline: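 Readout is Eotaxin-3 (CCL26) level by ELISA in primary human umbilical vein endothelial cells harvested 24 h after chemical exposure; activity fitted in both directions against DMSO control.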
# [17] = read-out: Intercellular Adhesion Molecule 1 (ICAM1), ICAM1 (gene 3383); test: BSK_3C_ICAM1: BioMAP Diversity Plus: 3C Assay for Intercellular Adhesion Molecule 1 (ICAM1) Biomarker Activity (AID 2283003); conditions: primary human endothelial cells (HUVEC); actives raise or lower the signal
# Outline: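 HUVEC primary cells stimulated under 3C conditions; ICAM1 measured by ELISA 24 h after compound dosing. Curves fitted bidirectionally against the DMSO baseline. Overt cytotoxicity checked by SRB staining of parallel cultures.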
# [18] = BSK_3C_Proliferation: Cell Proliferation Assessment in the BioMAP Diversity Plus: 3C Assay (AID 2283006); conditions: primary human endothelial cells (HUVEC)
# Outline: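 Subconfluent HUVEC (3C system) cultured with chemical; relative cell number read at 48 h by sulforhodamine B total-protein staining (0.1% SRB after 10% TCA fixation, 560 nm). Bidirectional fit relative to DMSO.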
smiles,measurement,setting,value
O=C(O)c1cc2ccccc2cc1O,outcome,[1],inactive
same,outcome,[2],inactive
same,outcome,[3],inactive
same,outcome,[4],inactive
same,outcome,[5],inactive
same,AC50,[6],36.1 µM (active)
same,outcome,[7],inactive
same,outcome,[8],inactive
CC(=O)CC(=O)N(C)C,outcome,[1],inactive
same,outcome,[2],inactive
same,outcome,[9],inactive
same,outcome,[10],inactive
same,outcome,[5],inactive
same,outcome,[7],inactive
same,outcome,[8],inactive
CC(C)C(=O)OCC=Cc1ccccc1,outcome,[1],inactive
same,outcome,[11],inactive
same,outcome,[3],inactive
same,AC50,[9],59.3 µM (active)
same,outcome,[4],inactive
same,outcome,[10],inactive
same,outcome,[12],inactive
same,AC50,[7],22.1 µM (active)
same,outcome,[8],inactive
CCCCCC(=O)O[C@]1(C(C)=O)CC[C@H]2[C@@H]3CCC4=CC(=O)CC[C@]4(C)[C@H]3CC[C@@]21C,AC50,[1],8.32 µM (active)
same,outcome,[2],inactive
same,outcome,[3],inactive
same,AC50,[9],12.6 µM (active)
same,outcome,[4],inactive
same,outcome,[10],inactive
same,outcome,[12],inactive
same,AC50,[6],3.22 µM (active)
same,AC50,[7],0.313 µM (active)
CC=CC(=O)C1=C(C)C=CCC1(C)C,outcome,[1],inactive
same,outcome,[11],inactive
same,outcome,[3],inactive
same,outcome,[9],inactive
same,outcome,[4],inactive
same,outcome,[10],inactive
same,outcome,[13],inactive
same,outcome,[14],inactive
same,outcome,[15],inactive
same,outcome,[16],inactive
same,outcome,[17],inactive
same,outcome,[18],inactive
same,outcome,[6],inactive
same,outcome,[7],inactive
CC12CCC(C1)C(C)(C)C2O (configuration not stated),outcome,[1],inactive
same,outcome,[11],inactive
same,outcome,[3],inactive
same,outcome,[9],inactive
same,outcome,[4],inactive
same,outcome,[10],inactive
same,outcome,[12],inactive
same,outcome,[7],inactive
C=C(C)C(=O)OCCC[Si](OC)(OC)OC,outcome,[1],inactive
same,outcome,[2],inactive
same,outcome,[3],inactive
same,outcome,[9],inactive
same,outcome,[4],inactive
same,outcome,[10],inactive
same,outcome,[5],inactive
same,outcome,[7],inactive
same,outcome,[8],inactive
CN(C)c1ccc(C=O)cc1,outcome,[1],inactive
same,outcome,[11],inactive
same,outcome,[3],inactive
same,outcome,[9],inactive
same,outcome,[4],inactive
same,outcome,[10],inactive
same,outcome,[5],inactive
same,outcome,[12],inactive
same,outcome,[6],inactive
same,outcome,[7],inactive
C=CC(=O)OCCCCCC,outcome,[1],inactive
same,outcome,[2],inactive
same,outcome,[9],inactive
same,outcome,[4],inactive
same,outcome,[10],inactive
same,outcome,[5],inactive
same,outcome,[12],inactive
CCCCOC(=O)C(C)OC(=O)CCC (configuration not stated),outcome,[1],inactive
same,outcome,[2],inactive
same,outcome,[3],inactive
same,outcome,[9],inactive
same,outcome,[4],inactive
same,outcome,[10],inactive
same,outcome,[5],inactive
same,outcome,[6],inactive
same,outcome,[7],inactive
CCOC(=O)COC(=O)c1ccccc1C(=O)OCC,outcome,[1],inactive
same,outcome,[2],inactive
same,outcome,[9],inactive
same,outcome,[4],inactive
same,outcome,[10],inactive
same,outcome,[5],inactive
same,outcome,[6],inactive
